Experimental data as given in PubChem BioAssay AID463173 (ICCB-Longwood Screening Facility, Harvard Medical School, 2010).
Screen size: about 52,000 compounds; about 1,700 (3.3%) were called active. No stated cut-off is given here; in the data, active means survival mostly below about 52% (no sharp cut-off); inactive means mostly above about 56%. Many of the other results were omitted from the sample, so actives are more common in it than they were.

System: Wild type
Assay: S. aureus survival, RN4220 and DeltatarO strains – OD600, teichoic acid synthesis inhibitors, primary screen (AID 463173)
Conditions: S. aureus RN4220 wild type/DeltatarO growth, OD600, 18 h, stronger effect = lower value, screened at 18.75 µg/mL (by protocol)

SMILES	survival
CCN1CCC(N(Cc2ccc3c(c2)OCO3)C(=O)Nc2cccc(C)c2C)CC1	83% (inactive)
Cc1oc2ncnc(N3CCOCC3)c2c1C(=O)N1CCN(c2cccc(C(F)(F)F)c2)CC1	-6% (active)
Cc1cccc(N2CCN(C(c3ccccc3)c3nnc(-c4ccccc4F)o3)CC2)c1C (centres undefined)	43% (inactive)
CCc1ccc(NC(=O)c2ccc(F)c(S(=O)(=O)N(C)C3CCCCC3)c2)cc1	71% (inactive)
CCc1nc2ccccc2n1CCCCOc1ccccc1C	24% (active)
CC1CCN(C(=O)Cn2cc(SCC(=O)NCc3ccc(F)cc3)c3ccccc32)CC1	89% (inactive)
COc1cccc(C2C(C(=O)Nc3ccc(Cl)cc3)=C(C)Nc3c(C(=O)Nc4ccccc4)cnn32)c1OC (centres undefined)	93% (inactive)
COc1cccc(NC(=O)c2c(C)nn(-c3cccc(C)c3)c2-n2cccc2)c1	0% (active)
Cc1nn(CC(=O)NCc2ccc(N(C)C)cc2)c(=O)c2c(C)n(-c3ccc(Cl)cc3)nc12	95% (inactive)
CCCCN(C)C(=O)Cn1ncc2c([nH]c3ccc(C)cc32)c1=O	81% (inactive)
Cc1ccc(Cl)cc1N(C)C(=O)c1noc2c1CCCCC2	65% (inactive)
Cc1ccc(CNC(=O)c2ccc3c(c2)CCN3S(=O)(=O)c2ccccc2)cc1	84% (inactive)
Cc1cc(C)cc(-n2c(SCC(=O)N3CCC(C)CC3)nc3c([nH]c4ccccc43)c2=O)c1	-1% (active)
Cc1ccc(-c2nc3ccc(Cl)cn3c2Nc2ccccc2C)s1	94% (inactive)
CC1=C(C(=O)Nc2ccccc2)C(c2ccncc2)n2nc(SCc3ccccc3F)nc2N1 (centres undefined)	106% (inactive)
COc1ccc(NCc2cccn2-c2nnc(N3CCCCCC3)s2)cc1	78% (inactive)
COc1ccc(S(=O)(=O)c2cn(C)c3ccc(C)cc3c2=O)cc1	82% (inactive)
CCCn1c(SCC(=O)N2CCCC2)nnc1C(C)C	105% (inactive)
CCc1cccc(NC(=O)Cn2c(=O)ccc3cc(S(=O)(=O)N4CCC(C)CC4)ccc32)c1	129% (inactive)
COc1ccc(C(=O)/C=C/c2cn(CC(O)CN3CCc4ccccc43)c3ccccc23)cc1 (centres undefined)	63% (inactive)
Cc1oc(-c2ccc(Cl)cc2)nc1CN1CCCC(C(=O)NCCc2ccc(Cl)cc2)C1 (centres undefined)	86% (inactive)
C=Cc1ccc(Cn2c(C(=O)O)c(CNCc3ccc(F)cc3)c3ccc(C)cc32)cc1	68% (inactive)
Cc1ccc2c(CC(=O)Nc3cccc(C(F)(F)F)c3)coc2c1	8% (active)
COc1ccc(S(=O)(=O)N2CCN(Cc3ccc4c(c3)OCO4)CC2)cc1OC	78% (inactive)

SMILES	survival
CCOc1ccc(CNC(=O)CN2C(=O)CCn3nc(-c4cn(C)c5ccccc45)cc32)cc1OC	-6% (active)
Cc1c(C(=O)Nc2ccc(-n3c(C)nc4ccccc4c3=O)cc2)cccc1[N+](=O)[O-]	80% (inactive)
Clc1ncnc2sc3c(c12)CCCC3	108% (inactive)
COc1cccc(-c2ccc3c(N)c(C(=O)c4ccc(F)cc4)sc3n2)c1	10% (active)
Cc1ccc(Cn2c(=O)n(Cc3ccco3)c(=O)c3sc4ccccc4c32)cc1	94% (inactive)
CC(C)CCNC(=O)c1cccc(-n2cnc3cccnc32)c1	136% (inactive)
Cc1c(C(=O)N(C)C)sc2c1c(=O)n(-c1ccccc1C(F)(F)F)c(=O)n2Cc1ccccc1C#N	66% (inactive)
Cn1c(C(=O)NCc2ccc(Cl)cc2)cc2c(=O)n(C)c3ccccc3c21	120% (inactive)
O=C(CSc1c2c(nc3ccc(Cl)cc13)CCCC2)N1CCCCC1	29% (inactive)
CCOC(=O)c1cc(S(=O)(=O)Nc2cc(C)c(Cl)cc2OC)[nH]n1	98% (inactive)
O=C(CCc1ccccc1)NC1CC(=O)N(c2cccc(F)c2)C1 (centres undefined)	81% (inactive)
COc1cccc2sc(N(Cc3cccnc3)C(=O)Cc3ccccc3)nc12	89% (inactive)
C=CCc1c(C)nc(SC)[nH]c1=O	114% (inactive)
Cc1cccc(OC(=O)c2cc(-c3ccc(C)c(C)c3)on2)c1	-7% (active)
Clc1ccc(N2CCN(c3ncnc4c3nc3n4CCCC3)CC2)cc1	73% (inactive)
CCOC(=O)CNC(=O)CC(c1cc(OC)c(OC)c(OC)c1)N1Cc2ccccc2C1=O (centres undefined)	60% (inactive)
COCCCNC(=O)CSc1nc2cc3c(cc2c(=O)n1CCCCCC(=O)NCc1ccc(OC)cc1)OCO3	1% (active)
CCOc1ccc(NC(=O)CSc2nnc(-c3ccc(C)cc3)c(-c3ccc(C)cc3)n2)cc1	115% (inactive)
Cc1cc(C)cc(OCC(=O)Nc2ccc(S(=O)(=O)Nc3onc(C)c3C)cc2)c1	73% (inactive)
CCCN(C(=O)c1c(C)oc2ncn(CC(C)C)c(=O)c12)c1ccccc1C	59% (inactive)
c1cc2c(cc1CNC1CCCC1)OCO2	104% (inactive)
CCC(=O)N1c2ccccc2C(C)(c2ccccc2)CC1(C)C (centres undefined)	-3% (active)
CCc1ccc(Cn2c(CNS(=O)(=O)c3ccc(Cl)s3)nc3cccnc32)cc1	53% (inactive)
Cc1ccccc1CSc1nc2ccsc2c(=O)n1CCC(C)C	74% (inactive)

SMILES	survival
COc1ccc(Nc2cc(C(=O)NCc3ccccc3OC)c3ccccc3n2)cc1	-6% (active)
Cc1ccc(CCNC(=O)c2c(C)nn(-c3ccc(F)cc3)c2-n2cccc2)cc1	60% (inactive)
O=C(Nc1ccc2nc(-c3ccccc3)[nH]c2c1)c1ccco1	1% (active)
CCOC(=O)c1ccc(N2CCN(c3ccccc3OC)CC2)c(NC(=O)Nc2ccc(CC)cc2)c1	80% (inactive)
Cn1cc(-c2cc3n(n2)CCC(=O)N3CCCC(=O)NCc2ccc(Cl)cc2)c2ccccc21	124% (inactive)
CSc1ncc(C(=O)N2CCN(c3cccc(C(F)(F)F)c3)CC2)c(C)n1	73% (inactive)
COc1ccc(NC(=O)c2oc3ccc(S(=O)(=O)N4CCCCC4)cc3c2C)cc1Cl	73% (inactive)
CCC1CCc2nc3sc(C(=O)Nc4ccc(F)cc4F)c(N)c3cc2C1 (centres undefined)	92% (inactive)
CCOc1ccc(NC2SC(=O)N(Cc3ccccc3)C2=O)cc1 (centres undefined)	72% (inactive)
COc1ccc(-n2nc(C(=O)N3CCN(c4ccccc4OC)CC3)c3c4ccccc4n(C)c3c2=O)cc1	80% (inactive)
CN(C)c1ccc(CNC(=O)CN2C(=O)CCn3nc(-c4cn(C)c5ccccc45)cc32)cc1	53% (inactive)
CC1=NN(C(C#N)c2ccccc2)C(C)(C)C1 (centres undefined)	113% (inactive)
O=C(Nc1cccnc1Cl)c1cc(-c2ccc(Cl)cc2)on1	83% (inactive)
CC(C)C(=O)Nc1nnc(SCc2cc(=O)n3ccccc3n2)s1	117% (inactive)
CCc1c(C)nc2cc(-c3ccccc3)[nH]n2c1=O	106% (inactive)
O=C(NCc1ccccc1)C1CCN(c2ncnc3c2nc2n3CCCCC2)CC1	82% (inactive)
Cc1ccc(CNC(=O)c2ccc3c(c2)N(Cc2cccc(Cl)c2)C(=O)CS3)cc1	70% (inactive)
CCCn1cnc2cc(NC(=O)c3cc(OC)c(OC)c(OC)c3)ccc21	76% (inactive)
Cc1cccc(OC(=O)c2cc(-c3ccc4c(c3)OCCO4)on2)c1	-7% (active)
COC(=O)c1c(NC(=O)c2ccc(OC)cc2OC)sc2c1CCCCC2	56% (inactive)
O=c1c2ccccc2n(Cc2cccc(Cl)c2)c(=O)n1Cc1ccccc1	96% (inactive)
CCN1CCC(N(Cc2ccc(F)cc2)C(=O)Nc2ccc(C)c(F)c2)CC1	87% (inactive)
Cc1nn(S(=O)(=O)c2ccccc2)c(C)c1S(=O)(=O)N1CCC(C)CC1	81% (inactive)
CC(Sc1nc(=O)cc(N)n1CCc1ccccc1)C(=O)Nc1ccccc1C#N (centres undefined)	75% (inactive)

SMILES	survival
O=C(Nc1nnc(S(=O)(=O)N2CCc3ccccc32)s1)c1cccc(Cl)c1	12% (active)
COCCNC(=O)c1cnn(-c2cccc(C)c2)c1-n1cccc1	99% (inactive)
CCCn1cc(S(=O)(=O)c2ccccc2)c(=O)c2cc(F)c(N3CCCC(C)C3)cc21 (centres undefined)	71% (inactive)
O=C(Cn1c(-c2cccs2)cc2ccccc21)NCCCN1CCN(c2ccc(F)cc2)CC1	136% (inactive)
O=C(CC1COc2ccccc2O1)NCc1ccccc1 (centres undefined)	105% (inactive)
Cc1cc(C)n2nc(CNS(=O)(=O)c3ccc(F)cc3)nc2n1	88% (inactive)
CCOc1ccc(CCNC(=O)c2ccc3nc(N4CCC(C)CC4)sc3c2)cc1OCC	73% (inactive)
O=C(c1cc(-c2ccccc2)on1)N1CCCc2ccccc21	114% (inactive)
O=C(CSc1nc2c([nH]c3ccccc32)c(=O)n1-c1ccccc1)N1CCCCC1	69% (inactive)
CCOC(=O)CNc1cccc(Cl)c1	112% (inactive)
CCCCNC(=O)c1cc2n(n1)CCCN(Cc1ccc(C)cc1)C2=O	0% (active)
Cc1cc(F)ccc1S(=O)(=O)Nc1ccc2oc3c(c2c1)CC(C)CC3 (centres undefined)	-6% (active)
Cc1c(Cl)cccc1NC(=O)c1cc2nc(-c3ccc4c(c3)OCO4)cc(C(F)(F)F)n2n1	76% (inactive)
N#Cc1ccc(N2CCCCC2)cc1	119% (inactive)
Cc1ccc(CSc2ccc3nnc(CCNS(=O)(=O)c4ccc(C)cc4)n3n2)cc1	82% (inactive)
CN(Cc1ccccc1)C(=O)c1cc(-c2cccc(Cl)c2)on1	-15% (active)
COc1ccc(CNC(=O)c2ccc(-c3nc(CSc4ccc(C)cc4)c(C)o3)cc2)cc1OC	-3% (active)
O=C(Nc1ccc2nc(SCC(=O)N3CCOCC3)sc2c1)c1ccc(F)cc1	92% (inactive)
COC(=O)c1ccc(Cl)cc1NC(=O)NC(C)c1c(-n2cccc2)sc(C)c1C (centres undefined)	12% (active)
CCc1cccc(NC(=O)Cn2nc(-c3ccc(OC)cc3)ccc2=O)c1	59% (inactive)
Cc1nn2c(C)c(C(=O)NCc3cccc(Br)c3)cnc2c1-c1ccccc1	53% (inactive)
COC(=O)C(C)n1cnc2sc3c(c2c1=O)CCCC3 (centres undefined)	102% (inactive)
